Records with an inconclusive call do not appear. A structure can be active in one record and inactive in another. The source made the active and inactive calls. Rule for the calls, unless noted: active = hit-call score of the fitted dose curve at least 0.9, where 1 is the maximum; inactive = score below 0.9.
Tests used:
[1] = CCTE_Harrill_HTTr_Viability_MCF7: CCTE's 6-hour Cell Viability Assessment for the High-Throughput Transcriptomics (HTTr) Platform, in MCF-7 cells cultured in DMEM + 10% fetal bovine serum, Harrill Lab (AID 2284010)
How it was run: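 MCF-7 cells in DMEM + 10% FBS, 384-well, exposed 6 h to an eight-point dilution series. Membrane integrity scored by high-content imaging of propidium iodide exclusion; bidirectional fit versus DMSO.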

[2] = CCTE_Harrill_HTTr_Apoptosis_MCF7: CCTE's 6-hour Apoptosis Assessment for the High-Throughput Transcriptomics (HTTr) Platform, in MCF-7 cells cultured in DMEM + 10% fetal bovine serum, Harrill Lab (AID 2284011)
How it was run: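 Cells are dosed with test chemicals at eight concentrations and imaged 6 hours later for caspase-3/7 activity using a green fluorogenic detection reagent. Activity is fitted in both directions against DMSO controls.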

[3] = CCTE_Harrill_HTTr_CellCount_MCF7: CCTE's Cell Proliferation Assessment for the High-Throughput Transcriptomics (HTTr) Platform, Harrill Lab (AID 2284012; active = hit-call score of the fitted dose curve at least 0.9, where 1 is the maximum;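 note: cells exposed to compound for six hours; intended direction is loss of nuclei count meaning fewer cells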)
How it was run: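 MCF7 cells exposed 6 hours to an eight-point dilution series; Hoechst-stained nuclei counted by high-content imaging. Bidirectional curve fitting against DMSO baseline.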

[4] = CCTE_Shafer_MEA_acute_burst_number: CCTE's Neural Acute Assay for Single-Electrode Bursts, Shafer Lab (AID 2284013)
How it was run: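 Spontaneous network activity of primary rat cortical neurons was recorded extracellularly on microelectrode arrays at 37 C, with 40-min periods before and during exposure to 0.03-40 uM compound on DIV 13 or 15.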

[5] = CCTE_Shafer_MEA_acute_burst_duration_mean: CCTE's Neural Acute Assay for Mean Burst Duration, Shafer Lab (AID 2284014);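 note: hits are decreases in mean burst duration relative to DMSO controls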
How it was run: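 Read-out is the per-well percent change in mean burst duration (first to last spike within a single-electrode burst) between 40-min recordings before and after compound. Cultures were primary rat cortical neurons on MEAs, dosed at 0.03-40 uM on DIV 13 or 15.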

[6] = CCTE_Shafer_MEA_acute_per_burst_spike_number_mean: CCTE's Neural Acute Assay for Average Number of Spikes Per Burst, Shafer Lab (AID 2284015);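 note: hits are decreases in mean spikes per burst versus baseline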
How it was run: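 Read-out: percent change in mean spikes per burst, each well's post-exposure 40-min recording versus its own 40-min baseline. Rat cortical cultures, DIV 13 or 15, compounds 0.03-40 uM; DMSO is negative control, loss-of-signal fitting.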

[7] = CCTE_Shafer_MEA_acute_interburst_interval_mean: CCTE's Neural Acute Assay for Mean Interburst Interval, Shafer Lab (AID 2284016);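 note: percent change of mean interburst interval versus each well's own pre-dose baseline; curves fitted for decrease in interburst interval relative to DMSO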
How it was run: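 Rat cortical cultures, DIV 13/15; 20 min equilibration, 40 min baseline, compound 0.03-40 uM, 40 min re-recording, 37 C. Spikes detected at 8x rms noise (300-5000 Hz band-pass). Endpoint: % change in interburst interval, fitted in loss direction vs DMSO.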

[8] = CCTE_Shafer_MEA_acute_burst_percentage_mean: CCTE's Neural Acute Assay for Percentage of Spikes in a Burst, Shafer Lab (AID 2284017);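 for AC50: curve fitted for loss of signal so potency reflects decreased burst percentage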
How it was run: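 Rat cortical cultures, DIV 13/15, 37 C. Spikes detected at 8x rms noise (300-5000 Hz band-pass). Burst spikes/total spikes averaged across electrodes per well; % change post- vs pre-treatment (40 min each), loss-of-signal fit vs DMSO.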

[9] = CCTE_Shafer_MEA_acute_burst_percentage_std: CCTE's Neural Acute Assay for Standard Deviation of Burst Percentage, Shafer Lab (AID 2284018);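 note: fitted in the negative direction so actives lower burst percentage SD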
How it was run: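 Value is percent change from baseline in the across-electrode SD of spikes-in-bursts percentage, wells with >/= 10 active electrodes. Acute 40-min exposure to 0.03-40 uM on DIV 13 or 15 rat cortical cultures, recorded at 37 C after 40-min baseline.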

[10] = CCTE_Shafer_MEA_acute_per_network_burst_spike_number_mean: CCTE's Neural Acute Assay for Average Number of Spikes in a Network Burst, Shafer Lab (AID 2284019);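 for AC50: curve fitted for loss of signal so actives reduce spikes per network burst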
How it was run: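 Read-out is mean spike count per network burst, taken as percent change between a 40-min pre-exposure and a 40-min post-exposure recording per well. Rat primary cortical neurons on MEAs at 37 C, DIV 13 or 15; compounds at 0.03-40 uM.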

[11] = CCTE_Shafer_MEA_acute_per_network_burst_spike_number_std: CCTE's Neural Acute Assay for Standard Deviation of Number of Spikes in a Network Burst, Shafer Lab (AID 2284020);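 note: fitted for decrease in spike-number SD versus DMSO so actives lower it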
How it was run: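 Spontaneous network activity of primary rat cortical neurons is recorded extracellularly before and after a 40-min compound exposure (0.03-40 uM) at 37 C. The endpoint is the well's percent change in burst spike-number SD.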

[12] = CCTE_Shafer_MEA_acute_per_network_burst_electrodes_number_mean: CCTE's Neural Acute Assay for Mean Number of Electrodes in a Network Burst, Shafer Lab (AID 2284021);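 note: curves fitted for decreases only so hits reduce electrodes per burst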
How it was run: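 Cultures of rat cortex neurons were exposed on DIV 13 or 15 to compounds at 0.03-40 uM in at least three wells each. Activity over 40 min before and 40 min after exposure at 37 C gave the percent change in electrodes per network burst.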

[13] = CCTE_Shafer_MEA_acute_network_burst_percentage: CCTE's Neural Acute Assay for Percentage of Network Bursts, Shafer Lab (AID 2284022);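 note: curves fitted for loss so actives lower network burst percentage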
How it was run: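 Cortical neurons from rat were grown over microelectrode arrays and used on day 13 or 15 in vitro. Wells with at least 10 active electrodes received test chemical at 0.03-40 uM. Activity during 40 min of exposure was compared with the preceding 40-min baseline.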

[14] = CCTE_Shafer_MEA_acute_cross_correlation_area: CCTE's Neural Acute Assay for Area of Cross Correlation, Shafer Lab (AID 2284024);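 note: area under pooled inter-electrode spike cross-correlation near zero lag as percent change from own baseline; curves fitted for loss of cross-correlation area so actives lower synchrony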
How it was run: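 Acute exposure of mature rat cortical networks (day 13 or 15 post-plating) to 0.03-40 uM compound. Spontaneous spiking on MEA, 40 min pre- and post-dose at 37 C.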

[15] = CCTE_Shafer_MEA_acute_cross_correlation_HWHM: CCTE's Neural Acute Assay for Cross Correlation at Half Width at Half Maximum, Shafer Lab (AID 2284026);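 note: percent change per well from pre-dose baseline in spike cross-correlogram half width; hits are a decrease in cross-correlogram half width relative to DMSO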
How it was run: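 Primary cortex (rat), MEA, DIV 13/15; compound 0.03-40 uM; 40 min pre + 40 min post at 37 C; spike threshold 8x rms; wells need ≥10 active electrodes; endpoint = % change in cross-correlogram HWHM vs baseline, DMSO negative control.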

[16] = CCTE_Shafer_MEA_acute_synchrony_index: CCTE's Neural Acute Assay for Synchrony, Shafer Lab (AID 2284027);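 note: network synchrony index of spontaneous spiking in primary rat cortical neurons on MEAs; fitted for loss of signal so actives lower synchrony relative to DMSO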
How it was run: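 Primary rat cortical neurons on 48-well MEAs, dosed at 0.03–40 uM on DIV 13 or 15. Spikes are recorded for 40 min at 37C before and after exposure, and synchrony index (0–1) is expressed as percent change from baseline per well.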

[17] = CCTE_Shafer_MEA_dev_firing_rate_mean: CCTE's Neural Network Formation Assay for Mean Firing Rate, Shafer Lab (AID 2284031);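 for AC50: curve fitted for loss of firing so AC50 reflects decreased mean firing rate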
How it was run: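 Primary rat cortical neurons on 48-well MEA plates, exposed from plating day 0 with dosing renewed on DIV 5 and 9. Mean well firing rate over active electrodes, recorded days 5, 7, 9, 12, summarised as trapezoidal AUC.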

[18] = CCTE_Shafer_MEA_dev_per_burst_spike_percent: CCTE's Neural Network Formation Assay for Percent of Spikes in a Burst, Shafer Lab (AID 2284032);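 for AC50: fitted as a decrease in burst spike percentage below DMSO baseline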
How it was run: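 Rat primary cortical neurons on 16-electrode MEA wells, dosed from plating day 0 for 12 days with renewal on DIV 5 and 9; spikes-in-bursts percentage averaged over bursting electrodes, collapsed as AUC across days 5, 7, 9, 12; loss direction versus DMSO.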

[19] = CCTE_Deisenroth_AIME_384WELL_CTox_Active: Cytotoxicity Assessment (CTOX) in CCTE's 384-well Estrogen Receptor Transactivation Assay with AIME metabolic competence (metabolism positive), Deisenroth Lab (AID 2284037; active = hit-call score of the fitted dose curve at least 0.9, where 1 is the maximum;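 note: chemicals first conditioned 2 h by alginate-bound induced rat liver S9 before cells; activity means signal loss indicating cell death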)
How it was run: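 Cytotoxicity in VM7Luc4E2 breast cells, 24 hour, measured as protease-substrate fluorescence loss, after 2-hour metabolic conditioning with induced rat hepatic S9 in alginate microspheres. Concentrations 0.002 - 200 uM, 10 points, bidirectional fitting.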

Measured: AC50

CC(C1CC1)C(O)(Cn1cncn1)c1ccc(Cl)cc1 (stereo not given)
inactive: [1] | [2] | [3]

Nc1c(Cl)cc([N+](=O)[O-])cc1Cl
active: [7] 30.2 µM | [8] 20 µM | [9] 26.9 µM | [11] 37 µM | [12] 20 µM | [13] 26 µM | [16] 32.8 µM
not listed: [17] | [18] | [19]
inactive: all other assays above

CCc1cccc(CC)c1N(COC)C(=O)CCl
inactive: [1] | [2]

CCNc1nc(Cl)nc(NC(C)(C)C#N)n1
inactive: [1] | [2]

C[N+]1(C)CCCCC1
not listed: [19]
inactive: all other assays above

Cc1nn(-c2cc(NS(C)(=O)=O)c(Cl)cc2Cl)c(=O)n1C(F)F
inactive: [1] | [2] | [3]

CNC(=O)ON=C(C)SC
inactive: [1] | [2]

FC(F)C(F)(F)OCC(Cn1cncn1)c1ccc(Cl)cc1Cl (stereo not given)
active: [15] 23.8 µM
not listed: [17] | [18] | [19]
inactive: all other assays above

CCc1cccc(C)c1N(C(=O)CCl)C(C)COC (stereo not given)
active: [4] 14.8 µM | [8] 10.9 µM | [11] 10.8 µM | [12] 5.76 µM | [13] 21.9 µM | [15] 26.9 µM | [16] 8.13 µM
not listed: [17] | [18] | [19]
inactive: all other assays above

CC1=NNC(=O)N(/N=C/c2cccnc2)C1
inactive: all assays above

CCCCN(CC)c1c([N+](=O)[O-])cc(C(F)(F)F)cc1[N+](=O)[O-]
inactive: [1] | [2]

CC(C)=CC1C(C(=O)OCN2C(=O)C3=C(CCCC3)C2=O)C1(C)C (stereo not given)
active: [8] 20 µM | [9] 26.1 µM | [15] 28.6 µM | [16] 25.1 µM
not listed: [19]
inactive: all other assays above

COP(=O)(NC(C)=O)SC (stereo not given)
inactive: [1] | [2] | [3] | [4] | [5] | [6] | [7] | [8] | [9] | [10] | [11] | [12] | [13] | [14] | [15] | [16] | [17] | [18] | [19]
active: [6] 0.124 µM | [7] 0.0544 µM | [8] 0.792 µM | [9] 4.26 µM | [11] 0.299 µM | [16] 0.804 µM

COP(=O)(OC)C(O)C(Cl)(Cl)Cl (stereo not given)
active: [6] 2.15 µM | [10] 15 µM | [15] 15 µM | [18] 50 µM
inactive: [1] | [2] | [3] | [4] | [5] | [7] | [8] | [9] | [11] | [12] | [13] | [14] | [16] | [17] | [18]

CCOP(=S)(OCC)Oc1ccc2c(C)c(Cl)c(=O)oc2c1
active: [4] 1.94 µM | [6] 3.98 µM | [7] 4.19 µM | [8] 3.9 µM | [10] 1.99 µM | [11] 4.38 µM | [12] 4.12 µM | [13] 27.2 µM | [15] 2.38 µM | [16] 6.95 µM | [17] 29.6 µM | [18] 50 µM
inactive: [1] | [2] | [3] | [5] | [9] | [14] | [19]

From PubChem BioAssay (EPA / NIEHS)
